# Reference: PubChem BioAssay (NCATS)
# The source made the active and inactive calls. Unless noted, the call rests on the fitted dose curve; in most records, active means well fitted curve in the direction sought with a large enough effect; inconclusive means small, poorly fitted or top-dose-only effect, or another doubt; inactive means no such curve, though single readings can be large or run the other way.
# Biological target: Thyrotropin-releasing hormone receptor (Homo sapiens) (UniProt P34981)
# Assay: qHTS for Small Molecule Agonists and Allosteric Enhancers of Human TRH Receptor: Validation Screen for Agonists (AID 493127;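 active means calcium activation more than 3 SD above the typical response in the agonist read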)
# Details: TRH receptor agonist cell assay; at 2 µM; hits give high values
# Summary of the method: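 TRHR cells loaded with fluo-8 calcium dye; FDSS kinetic fluorescence (Ex 480/Em 530) read at 1 s/cycle after 23 nL compound addition. Agonist-mode calcium response recorded before the 10 nM TRH (EC20) addition.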
# Further: 0% is about no effect.
# Thyrotropin-releasing hormone receptor (Homo sapiens), sequence (P34981 whole entry, looked up): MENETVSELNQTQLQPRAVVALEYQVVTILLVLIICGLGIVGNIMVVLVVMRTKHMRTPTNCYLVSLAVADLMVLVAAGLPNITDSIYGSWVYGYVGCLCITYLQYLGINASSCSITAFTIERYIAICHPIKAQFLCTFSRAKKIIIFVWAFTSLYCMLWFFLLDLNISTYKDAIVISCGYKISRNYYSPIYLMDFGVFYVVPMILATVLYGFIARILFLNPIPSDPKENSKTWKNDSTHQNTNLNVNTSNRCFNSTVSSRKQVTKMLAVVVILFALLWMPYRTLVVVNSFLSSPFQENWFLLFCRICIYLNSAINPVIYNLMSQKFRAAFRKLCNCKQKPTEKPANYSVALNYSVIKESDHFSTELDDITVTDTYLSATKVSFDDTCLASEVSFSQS
row,Compound,activation
1,O=C(NCCNCC(O)COc1ccc(O)cc1)N1CCOCC1 (stereo not given),1% (inactive)
2,O=c1[nH]c(=O)n([C@H]2C[C@H](O)[C@@H](CO)O2)cc1/C=C/Br,0.938% (inactive)
3,Cc1cc(C)c(NC(=O)C[C@H](CC(=O)O)c2cccc3ccccc23)c(C(=O)N2CCC3(CCCC3)CC2)c1,0.125% (inactive)
4,C[C@@](Cc1ccc(O)c(O)c1)(NN)C(=O)O,0.562% (inactive)
5,Oc1ccc(/C=C/c2cc(O)cc(O)c2)cc1,0.812% (inactive)

# Biological target: Galactokinase (Homo sapiens) (UniProt P51570)
# Assay: qHTS Validation Assay for Inhibitors of Human Galactokinase (GALK) (AID 493189)
# Details: purified human GALK enzyme activity, qHTS 7-point titration; series mostly up to 57.5 µM
# Text: NIH Molecular Libraries Probe Production Centers Network [MLPCN]
# NIH Chemical Genomics Center [NCGC]
# Assay Submitter (PI): Kent Lai (University of Utah School of Medicine, 50 N Mario Capecchi Drive, Salt Lake City, UT 84132)
# Inherited deficiency of galactose-1-phosphate uridyltransferase (GALT) can result in a potentially lethal disorder called Classic Galactosemia (OMIM 230400). Several lines of evidence indicate that an elevated level of galactose-1-phosphate (gal-1-p), the product of galactokinase (GALK), is a major, if not sole, pathogenic mechanism in patients with classic galactosemia. Therefore, finding inhibitors of GALK is a potential novel therapy for this inherent metabolic disease and is the long term goal of this project.
# GALK (provided by the assay submitter) was assayed using ATP and D-(+)-Galactose (Sigma-Aldrich cat# G0750) as substrates. Promega Kinase-Glo Plus (cat# V3774) technology was used to detect the residual ATP following kinetic reaction. Briefly, the Kinase-Glo Plus contains Ultra-Glo [2] luciferase and D-luciferin which generates a bioluminescence signal from the remaining ATP.
# NCGC Assay Protocol Summary:
# Three uL/well of ATP-buffer solution (35 uM ATP, 20mM HEPES pH8.0, 5 mM MgCl2, 60 mM NaCl, 1 mM DTT, 0.01% BSA final concentration) was dispensed into 1536-well, assay plates (Greiner, solid white medium-binding plates) with Aurora Discovery BioRAPTR Flying Reagent Dispenser (FRD; Beckton-Dickenson). Compound solution (23 nL) was transferred to the assay plate using the Kalypsys 1536-pin tool. One uL/well GALK-galactose solution (5 nM GALK, 100 uM galactose, 20 mM HEPES pH8.0, 5 mM MgCl2, 60 mM NaCl, 1 mM DTT, 0.01% BSA final concentration) was then added using the FRD yielding a total kinase reaction volume of 4 uL/ well. After 1 hour of room temperature incubation, 4 uL Kinase-Glo Plus reagent was added for a final assay volume of 8 uL/ well. Luminescence was detected with the ViewLux plate reader (Perkin Elmer, Waltham, MA) after 10 min incubation using a 1 sec exposure time and 2x binning.
# Galactokinase (Homo sapiens), sequence (P51570 whole entry, looked up): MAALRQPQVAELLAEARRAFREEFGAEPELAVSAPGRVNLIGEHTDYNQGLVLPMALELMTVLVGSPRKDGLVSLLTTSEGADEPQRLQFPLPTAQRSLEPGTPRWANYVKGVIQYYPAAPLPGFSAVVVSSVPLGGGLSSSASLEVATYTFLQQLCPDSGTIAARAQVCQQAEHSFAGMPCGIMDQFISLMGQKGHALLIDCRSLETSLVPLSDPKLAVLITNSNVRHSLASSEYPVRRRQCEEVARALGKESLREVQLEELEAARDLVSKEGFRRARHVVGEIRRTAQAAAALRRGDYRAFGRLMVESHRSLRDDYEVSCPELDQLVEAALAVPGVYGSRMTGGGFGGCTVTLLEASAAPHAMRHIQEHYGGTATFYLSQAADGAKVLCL
row,Compound,outcome
1,O=C(NCCNCC(O)COc1ccc(O)cc1)N1CCOCC1 (stereo not given),inactive
2,O=c1[nH]c(=O)n([C@H]2C[C@H](O)[C@@H](CO)O2)cc1/C=C/Br,inactive
3,Cc1cc(C)c(NC(=O)C[C@H](CC(=O)O)c2cccc3ccccc23)c(C(=O)N2CCC3(CCCC3)CC2)c1,inactive
4,C[C@@](Cc1ccc(O)c(O)c1)(NN)C(=O)O,inactive
5,Oc1ccc(/C=C/c2cc(O)cc(O)c2)cc1,inactive
